The entries come from a sample that favours hits as a whole.
RE007 growth inh: less growth of the S. pombe RE007 Vpr strain. S. pombe RE007 Vpr strain, BacTiter-Glo ATP luminescence, 24 h. Potency, µM (doses to about 92.2 µM), hits mostly inhibitors. 360,000 compounds, 0.21% hits. AID 651644; active means well fitted falling curve with a large enough effect; inconclusive means small, poorly fitted or top-dose-only effect; inactive means no such curve, though single readings can be large or run the other way; further: nearly all actives have a fitted effect of over 50% in size
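Fission yeast RE007 carrying one integrated HIV-1 vpr copy, seeded at OD 0.01 in PMG+AL medium with 23 nL pinned compound. Grown 24 h at 30 degrees; viability read by BacTiter-Glo luminescence after 5 min.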
LmPK inh: LmPK (Leishmania mexicana) enzyme inhibition | purified LmPK, Kinase-Glo ATP luminescence, 1 h | Potency, µM (highest dose often 57.5 µM), hits mostly inhibitors | 290,000 compounds, 0.37% hits | AID 1721
Target sequence (Q27686 whole entry, looked up): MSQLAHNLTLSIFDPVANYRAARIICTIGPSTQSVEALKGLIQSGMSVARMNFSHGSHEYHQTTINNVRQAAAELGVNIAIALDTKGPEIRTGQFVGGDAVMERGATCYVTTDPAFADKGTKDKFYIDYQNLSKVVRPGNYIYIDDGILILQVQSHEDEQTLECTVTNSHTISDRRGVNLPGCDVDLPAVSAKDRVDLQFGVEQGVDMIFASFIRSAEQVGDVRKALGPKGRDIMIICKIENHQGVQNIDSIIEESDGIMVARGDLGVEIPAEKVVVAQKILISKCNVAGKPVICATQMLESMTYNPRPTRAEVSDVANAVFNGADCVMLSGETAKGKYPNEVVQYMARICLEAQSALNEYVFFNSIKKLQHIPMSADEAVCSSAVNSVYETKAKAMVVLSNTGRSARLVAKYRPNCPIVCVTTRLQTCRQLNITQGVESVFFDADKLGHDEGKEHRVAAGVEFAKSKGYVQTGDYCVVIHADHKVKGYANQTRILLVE
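Kinase-Glo luminescence read after 1 h RT reaction of 0.1 nM LmPK with 0.5 mM PEP and 0.1 mM ADP. Activity scaled between uninhibited and enzyme-free controls.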
CHX counter: counter-screen for Shiga toxin inhibitors: cycloheximide protein synthesis inhibition | cell reporter, cycloheximide protein synthesis inhibition counterscreen | max response, % | AID 2314 | 300,000 compounds, 12% hits; in the data active means max response mostly above about 13%, no sharp cut-off; inactive means mostly below about 14%; further: read at 38.3 µM for the half of the compounds with a filed dose
Shiga toxin inh: inhibitors of Shiga toxin in Vero cells. 290,000 compounds, 9.2% hits. Vero cells, Shiga toxin protein synthesis inhibition reporter. AID 2315. inhibition, % at 38.7 µM; in the data active means inhibition mostly above about 28%, no sharp cut-off; inactive means mostly below about 43%
Giardia FBPA inh: Giardia lamblia aldolase inhibition; A8B2U2; purified Giardia FBPA; Potency, µM (doses to about 59.6 µM), actives largely listed as inhibitors; 290,000 compounds, 0.71% hits; AID 2451; further: nearly all actives have a fitted effect of over 55% in size
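40 nM FBPA preincubated 10 min at RT with compound (up to 57.5 uM final), then substrate plus GAPDH/TPI/NAD/arsenate coupling and diaphorase/resazurin added. Fluorescence read after 20 min at RT, 525/598 nm.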
Tb PYK inh: blocks Trypanosoma brucei pyruvate kinase. 410,000 compounds, 0.12% hits. TbPYK enzyme, Kinase-Glo Plus ATP luminescence, 45 min. Potency, µM (top dose mostly 76.8 µM), actives largely listed as inhibitors; further: nearly all actives have a fitted effect of over 50% in size
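Activity of T. brucei pyruvate kinase was followed by Kinase-Glo Plus luminescence after the enzyme reacted 45 min at room temperature with 130 uM ADP (final) and substrate. Test compounds were added before ADP at multiple concentrations.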
Large screens that a line does not name were inactive. Unless noted, the call rests on the fitted dose curve; in most records, active means well fitted curve in the direction sought with a large enough effect; inconclusive means small, poorly fitted or top-dose-only effect, or another doubt; inactive means no such curve, though single readings can be large; an effect the other way counts as inactive or inconclusive.

C[C@]12CC[C@@H]3c4ccc(O)c(O)c4CC[C@H]3[C@@H]1CC[C@@H]2O	LmPK inh 1µM, Giardia FBPA inh 13µM, Tb PYK inh 10µM
CN(C)S(=O)(=O)N1CCC(Oc2ccc(C(=O)NC3CCCCC3)cc2)CC1	none
S=C(CN1CCCC1=S)N1CCOCC1	none (no result: LmPK inh, CHX counter, Shiga toxin inh, Giardia FBPA inh)
COc1ccc(/C=N/N2CCOCC2)cc1Cn1cc([N+](=O)[O-])cn1	CHX counter 15
O=C(Nc1ccc2nc3n(c(=O)c2c1)CCCCC3)c1cc([N+](=O)[O-])ccc1F	CHX counter 37, Shiga toxin inh 32 (no result: Giardia FBPA inh)
CC(C)(C)c1ccc(C(=O)Nc2nnc(Cc3c[nH]c4ccccc34)s2)cc1	none
Cc1ccc(SCC(=O)OCC(=O)N(CCC#N)c2ccccc2)cc1	none (no result: LmPK inh, CHX counter, Shiga toxin inh, Giardia FBPA inh)
Cc1scc(C(=O)N/N=C/c2ccc(Cl)s2)c1C	CHX counter 46.8, Shiga toxin inh 50.1
COc1cccc(-c2csc(NC(=O)Oc3ccccc3)n2)c1	CHX counter 48, Shiga toxin inh 137
Cc1ccsc1C(=O)N1CCCC(C)(C(=O)NS(=O)(=O)C2CC2)C1 (configuration not stated)	none (no result: LmPK inh, CHX counter, Shiga toxin inh, Giardia FBPA inh)
COc1ccc(/C=C2\SC(N3CCCCC3)=NC2=O)cc1	CHX counter 22
COc1ccc(/C=N/NC(=O)c2ccn[nH]2)cc1COc1ccc(Cl)cc1	CHX counter 31
COC(=O)c1ccc2c(c1)N(CC(=O)Nc1cccc(C(F)(F)F)c1)C(=O)c1ccccc1S2	none (no result: RE007 growth inh, LmPK inh, CHX counter, Shiga toxin inh, Giardia FBPA inh)
Cc1ccc(C(=O)Nc2c(C)nc3ccccn3c2=O)cc1	none (no result: RE007 growth inh, LmPK inh, CHX counter, Shiga toxin inh, Giardia FBPA inh)
O=[N+]([O-])c1ccc(-c2nc(-c3ccncc3)no2)cc1	CHX counter 18.3, Shiga toxin inh 37.3
COc1ccc(CC(=O)Nc2cccc(C(=O)O)c2C)cc1	CHX counter 15
CC(=O)c1cnc(Nc2nc(C)c3ccc(C)cc3n2)nc1C	none
O=C(COc1ccccc1C(=O)Nc1ccccc1)c1ccc(Br)cc1	none
CCOc1ccc2nc(N3CCCC(C(=O)NCCCN4C(C)CCCC4C)C3)sc2c1 (configuration not stated)	CHX counter 16.6, Shiga toxin inh 54.1 (no result: Giardia FBPA inh)
CC(C)CCNC(=O)CSCc1cnn(-c2ccccc2)c1-n1cccc1	none (no result: RE007 growth inh, LmPK inh, CHX counter, Shiga toxin inh, Giardia FBPA inh)
COc1ccc(-c2csc(-n3ncc(C(=O)O)c3C(F)(F)F)n2)cc1	CHX counter 74, Shiga toxin inh 135
CN1CCN(C(=O)c2cc3c(s2)-c2ccccc2S(=O)(=O)C3)CC1	none
CC(C)CCn1c(Oc2ccccc2F)nc2c1c(=O)n(C)c(=O)n2C	none (no result: RE007 growth inh, LmPK inh, CHX counter, Shiga toxin inh, Giardia FBPA inh)
Cc1ccc(C(=O)CC(Nc2ccc(F)cc2)c2ccccc2)cc1 (configuration not stated)	none
O=C(O)CSc1ccc(NC(=O)Nc2ccccc2F)cc1	RE007 growth inh inconclusive, LmPK inh 16µM, Tb PYK inh inconclusive
CSc1cccc(NC(=O)CC(c2cccs2)N2Cc3ccccc3C2=O)c1 (configuration not stated)	none (no result: RE007 growth inh, LmPK inh, CHX counter, Shiga toxin inh, Giardia FBPA inh)
CCOC(=O)c1c(C)[nH]c(C(=O)CN2C(=O)NC3(CCCC3)C2=O)c1C	CHX counter 29, Shiga toxin inh 52
CCc1noc(C)c1C(=O)Nc1nnc(CC(C)C)s1	none (no result: LmPK inh, CHX counter, Shiga toxin inh, Giardia FBPA inh)
O=C(COC(=O)c1ccccc1NC(=O)c1ccco1)NC1CC1	none
Cc1ccc(NC2CCCN(C(=O)c3cccs3)C2)cc1C (configuration not stated)	none (no result: Giardia FBPA inh)
COCC(=O)N1CCC(Oc2ccc(C(=O)N(C)CCCC3CCCC3)cc2)CC1	CHX counter 22
NC(=O)CC1C(=O)N(c2ccccc2)C(=S)N1NC(=O)c1ccccc1 (configuration not stated)	CHX counter 27, Giardia FBPA inh inconclusive
Cc1ccc(C(=O)/C=C/c2ccc3c(c2)OCO3)o1	RE007 growth inh inconclusive, LmPK inh inconclusive, CHX counter 49, Shiga toxin inh 52
CN(C)c1ccc(/C=N/NC(=O)CSc2ccccn2)cc1	CHX counter 40, Shiga toxin inh 56
COc1ccc2nc(NC(=O)CSc3nc(C)cc(=O)[nH]3)sc2c1	CHX counter 27
COC(=O)[C@@]1(Cc2ccccc2)[C@H]2c3cc(C(=O)N4CCCC4)n(Cc4nc5ccccc5[nH]4)c3C[C@H]2CN1C(=O)c1ccccc1	none (no result: RE007 growth inh, LmPK inh, CHX counter, Shiga toxin inh, Tb PYK inh)
CCCn1nnc(NC(=O)c2cc3ccccc3o2)n1	CHX counter 43, Shiga toxin inh 74
CCN(CC)S(=O)(=O)c1ccc(/C=C/C(=O)O)cc1	none
COC(=O)C1(C)C=CC2(CCCCC2)N1C(=O)c1ccccc1 (configuration not stated)	none (no result: RE007 growth inh, LmPK inh, CHX counter, Shiga toxin inh, Tb PYK inh)
Cc1ccccc1NC(=O)C1C2/C=C\CCCCC21 (configuration not stated)	none
CN(C)C(=O)c1ccc(-c2cc(NCc3ccccc3)ncn2)cc1	none (no result: RE007 growth inh, LmPK inh, CHX counter, Shiga toxin inh, Tb PYK inh)
Cc1ccc(NC(=O)Nc2cccc(F)c2)nc1	CHX counter 26
Fc1cccc(Cl)c1CNCCCSc1ncccn1	Giardia FBPA inh inconclusive
CCCOc1ccc(C(=O)Nc2ccc(NC(=O)c3cccs3)cc2)cc1	Shiga toxin inh 49
COc1ccccc1OCC(=O)N1CCN(S(=O)(=O)c2ccc(Cl)cc2)CC1	none (no result: LmPK inh, CHX counter, Shiga toxin inh, Giardia FBPA inh)
Cc1cccc(Nc2nnc(SCC(=O)NC(=O)Nc3ccc4c(c3)OCCO4)s2)c1	none

Screening data from PubChem BioAssay.
